Measurements: PubChem BioAssay (Tox21)
Several values for one entry are separate records, joined by “and”; a condition that tells them apart may be missing. Equal entries are not always repeated. Results filed as inconclusive are left out. Where a call stands in place of a potency, no number is given. Activity calls are given as the source filed them. Unless noted, the call rests on the fitted dose curve; in most records, active means well fitted curve in the direction sought with a large enough effect in the repeat runs; inconclusive means weak or mixed curves; inactive means no such curve, though single readings can be large; an effect the other way counts as inactive or inconclusive.

What was measured:
[1] = qHTS assay to test for compound auto fluorescence at 535 nm (green) in HEK293 cells (AID 720680)
[2] = qHTS assay to test for compound auto fluorescence at 460 nm (blue) in HEK293 cell free culture (AID 720681)
Method in brief: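 Compounds were added to cell-free DMEM with 10% FBS and fluorescence read directly. The blue channel used 405 nm excitation and 460 nm emission, with triamterene as the reference fluorophore.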

[3] = qHTS assay to test for compound auto fluorescence at 535 nm (green) in HEK293 cell free culture (AID 720682)
Method in brief: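 DMEM + 10% FBS, cell-free; cpd or DMSO pinned in; Ex485/Em535 read; output as fluorescein-equivalent signal.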

[4] = qHTS assay to test for compound auto fluorescence at 590 nm (red) in HepG2 cell free culture (AID 720684)
Method in brief: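 Rose Bengal sodium served as the reference for red signal. Test compounds were dispensed into serum-containing MEM (10% FBS) without cells, and plates were read at 540/590 nm.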

[5] = qHTS assay to test for compound auto fluorescence at 535 nm (green) in HepG2 cell free culture (AID 720686)
[6] = qHTS assay to test for compound auto fluorescence at 460 nm (blue) in HepG2 cells (AID 720687)
Method in brief: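 HepG2 cells in MEM with 10% FBS, attached overnight at 37 C, were exposed to compound or DMSO for 1 hr at 37 C, 5% CO2. Blue fluorescence was read at 405/460 nm, with triamterene as reference fluorophore.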

[7] = molecular target: Glucocorticoid receptor (Homo sapiens) (UniProt P04150); experiment: qHTS assay to identify small molecule agonists of the glucocorticoid receptor (GR) signaling pathway (AID 720691; active means well fitted activation curve with a large enough effect in the signal ratio in the repeat runs, not every such curve was filed as active; the % refers to the signal ratio); conditions: GR-bla HeLa, beta-lactamase reporter ratio, 18 h; activation: at 62.4 µM (top of the series)
Sequence of Glucocorticoid receptor (Homo sapiens) (P04150 whole entry, looked up): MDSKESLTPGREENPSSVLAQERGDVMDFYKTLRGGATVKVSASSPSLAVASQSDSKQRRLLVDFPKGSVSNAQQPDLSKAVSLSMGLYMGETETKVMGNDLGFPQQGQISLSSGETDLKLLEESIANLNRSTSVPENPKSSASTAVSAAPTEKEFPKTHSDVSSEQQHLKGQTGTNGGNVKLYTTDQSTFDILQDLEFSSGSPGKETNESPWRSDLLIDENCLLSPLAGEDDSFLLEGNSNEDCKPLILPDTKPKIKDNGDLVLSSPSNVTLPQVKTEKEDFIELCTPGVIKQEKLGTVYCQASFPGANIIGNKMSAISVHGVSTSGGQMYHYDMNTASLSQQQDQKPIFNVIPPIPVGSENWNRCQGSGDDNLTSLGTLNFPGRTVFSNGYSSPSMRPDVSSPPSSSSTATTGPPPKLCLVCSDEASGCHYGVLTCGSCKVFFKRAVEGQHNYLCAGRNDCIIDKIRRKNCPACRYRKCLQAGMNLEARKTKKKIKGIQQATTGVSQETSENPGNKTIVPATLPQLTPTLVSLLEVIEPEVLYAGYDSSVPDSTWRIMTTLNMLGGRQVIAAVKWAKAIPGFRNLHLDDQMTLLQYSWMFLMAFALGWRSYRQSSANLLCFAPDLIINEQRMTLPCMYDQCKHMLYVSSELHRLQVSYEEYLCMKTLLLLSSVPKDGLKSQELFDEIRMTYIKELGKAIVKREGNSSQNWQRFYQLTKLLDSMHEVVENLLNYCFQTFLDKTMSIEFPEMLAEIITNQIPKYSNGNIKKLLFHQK
Method in brief: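 HeLa GR-bla reporter line; cells pre-incubated 4 h, compound in DMSO 18 h at 37 C; LiveBLAzer B/G FRET substrate 2 h RT; fluorescence intensity read-out.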

[8] = molecular target: Glucocorticoid receptor (Homo sapiens) (UniProt P04150); experiment: qHTS assay to identify small molecule antagonists of the glucocorticoid receptor (GR) signaling pathway (AID 720692; active means well fitted inhibition curve with a large enough effect in the signal ratio in the repeat runs, not every such curve was filed as active; the % refers to the signal ratio)
Method in brief: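 Read-out: beta-lactamase FRET substrate fluorescence, 2 h at room temperature, in HeLa cells stably carrying a GRE-driven bla reporter. Compounds were co-incubated with 5 nM dexamethasone agonist (final) for 18 h at 37 C.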

[9] = qHTS assay to identify small molecule antagonists of the glucocorticoid receptor (GR) signaling pathway - cell viability counter screen (AID 720693); further: nearly all actives have a fitted effect of over 55% in size; further: potency means the concentration at half of the fitted maximal effect
[10] = qHTS assay for identifying genotoxic compounds that show differential cytotoxicity against isogenic chicken DT40 cell lines with known DNA damage response pathways - Rad54/Ku70 mutant cell line (AID 743015); further: nearly all actives have a fitted effect of over 60% in size; further: potency means the concentration at half of the fitted maximal effect
[11] = qHTS assay to identify small molecule antagonists of the androgen receptor (AR) signaling pathway - cell viability counter screen (AID 743033; further: nearly all actives have a fitted effect of over 45% in size; further: potency means the concentration at half of the fitted maximal effect)
[12] = molecular target: Androgen receptor (Homo sapiens) (UniProt P10275); experiment: qHTS assay to identify small molecule agonists of the androgen receptor (AR) signaling pathway using the MDA cell line (AID 743040; further: nearly all actives have a fitted effect of over 20% in size)
Sequence of Androgen receptor (Homo sapiens) (P10275 whole entry, looked up): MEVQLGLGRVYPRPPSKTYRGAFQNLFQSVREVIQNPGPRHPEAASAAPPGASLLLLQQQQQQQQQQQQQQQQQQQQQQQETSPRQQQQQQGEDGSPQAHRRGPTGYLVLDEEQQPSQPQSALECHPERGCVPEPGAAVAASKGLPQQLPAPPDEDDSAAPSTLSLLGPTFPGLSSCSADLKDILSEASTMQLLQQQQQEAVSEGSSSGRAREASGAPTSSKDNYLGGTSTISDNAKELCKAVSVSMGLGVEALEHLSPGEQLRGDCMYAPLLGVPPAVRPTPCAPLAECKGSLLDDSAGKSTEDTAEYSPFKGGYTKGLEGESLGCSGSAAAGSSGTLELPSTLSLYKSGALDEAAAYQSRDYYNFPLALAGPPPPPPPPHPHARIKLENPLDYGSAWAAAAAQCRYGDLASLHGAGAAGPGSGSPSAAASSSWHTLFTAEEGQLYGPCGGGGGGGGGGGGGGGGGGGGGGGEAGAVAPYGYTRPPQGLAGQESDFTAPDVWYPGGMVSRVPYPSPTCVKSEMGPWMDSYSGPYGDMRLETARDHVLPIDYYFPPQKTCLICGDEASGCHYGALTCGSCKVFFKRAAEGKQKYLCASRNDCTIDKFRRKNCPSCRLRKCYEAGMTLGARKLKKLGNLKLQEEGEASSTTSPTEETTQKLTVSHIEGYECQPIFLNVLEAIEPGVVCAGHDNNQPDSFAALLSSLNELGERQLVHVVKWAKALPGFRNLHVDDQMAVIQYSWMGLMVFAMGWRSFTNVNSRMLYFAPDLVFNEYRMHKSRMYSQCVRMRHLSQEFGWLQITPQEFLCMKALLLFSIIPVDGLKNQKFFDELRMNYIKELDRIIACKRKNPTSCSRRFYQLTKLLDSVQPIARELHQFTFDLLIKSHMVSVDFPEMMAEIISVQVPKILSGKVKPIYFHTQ
Method in brief: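 Luciferase read-out, ONE-Glo, 30 min RT. Cells: MDA-kb2 AR-luc, MMTV promoter with AR and GR response elements. Compound exposure 16 h, 37C, 0% CO2, after 5 h pre-incubation. qHTS agonist mode.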

[13] = qHTS assay to identify small molecule antagonists of the androgen receptor (AR) signaling pathway using the MDA cell line - cell viability counter screen (AID 743041; further: nearly all actives have a fitted effect of over 45% in size; further: potency means the concentration at half of the fitted maximal effect)
Method in brief: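 Cytotoxicity counter screen: MDA-kb2 AR-luc cells, compound + R1881, 16 h, 37C, 0% CO2; CellTiter-Fluor added at 15.5 h, fluorescence read after 30 min.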

[14] = molecular target: Androgen receptor (Homo sapiens) (UniProt P10275); experiment: qHTS assay to identify small molecule antagonists of the androgen receptor (AR) signaling pathway using the MDA cell line (AID 743042; further: nearly all actives have a fitted effect of over 55% in size; further: potency means the concentration at half of the fitted maximal effect)
Method in brief: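 MDA-kb2 breast carcinoma cells carrying MMTV-luciferase (AR/GR responsive) were co-treated with compounds and the agonist R1881 for 16 h at 37C. Inhibition read as ONE-Glo luminescence; CellTiter-Fluor fluorescence measured in parallel for cytotoxicity.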

[15] = qHTS assay to test for compound auto fluorescence at 460 nm (blue) in HepG2 cell free culture (AID 720685)
Method in brief: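 Cell-free plates of MEM plus 10% FBS received 23 nL compound or DMSO vehicle; blue-channel (405/460 nm) intensity scored against triamterene as reference fluorophore.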

[16] = qHTS assay to test for compound auto fluorescence at 590 nm (red) in HEK293 cell free culture (AID 720683)
Method in brief: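 Cell-free wells of DMEM with 10% FBS received compound, and intrinsic fluorescence was read at excitation/emission 540/590 nm. Values expressed as equivalence to Rose Bengal sodium.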

[17] = qHTS assay for identifying genotoxic compounds that show differential cytotoxicity against isogenic chicken DT40 cell lines with known DNA damage response pathways - wild type cell line (AID 743012); further: nearly all actives have a fitted effect of over 60% in size; further: potency means the concentration at half of the fitted maximal effect
Method in brief: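 CellTiter-Glo luminescence readout of viability in wild type DT40 cells after 40 h compound exposure at 37 C/5% CO2; 300 cells/well; reagent incubated 30 min at room temperature before reading.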

[18] = qHTS assay for identifying genotoxic compounds that show differential cytotoxicity against isogenic chicken DT40 cell lines with known DNA damage response pathways - Rev3 mutant cell line (AID 743014); further: nearly all actives have a fitted effect of over 55% in size; further: potency means the concentration at half of the fitted maximal effect
[19] = molecular target: Androgen receptor (Homo sapiens) (UniProt P10275); experiment: qHTS assay to identify small molecule antagonists of the androgen receptor (AR) signaling pathway (AID 743035; active means well fitted inhibition curve with a large enough effect in the signal ratio in the repeat runs, not every such curve was filed as active; the % refers to the signal ratio)
Method in brief: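 AR-bla HEK293 reporter cells; 4 h settle at 37C/5% CO2; compound + R1881 agonist, 16 h at 37C; LiveBLAzer B/G FRET substrate 2 h RT; fluorescence intensity read. qHTS format.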

[20] = molecular target: Androgen receptor (Homo sapiens) (UniProt P10275); experiment: qHTS assay to identify small molecule agonists of the androgen receptor (AR) signaling pathway (AID 743036; active means well fitted activation curve with a large enough effect in the signal ratio in the repeat runs, with a control signal flat, not every such curve was filed as active; the % refers to the signal ratio)
Method in brief: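 Screening used 2,000 AR-bla HEK293 cells per well, treated 16 h at 37C with test compounds in DMSO alongside positive and DMSO-only controls; beta-lactamase activity was then read by LiveBLAzer B/G FRET fluorescence after 2 h at room temperature.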

Compound: O=S(=O)(O)CC(S)CS (centres undefined)
- outcome [1]: inactive
- Potency [2]: inactive
- outcome [3]: inactive
- outcome [4]: inactive
- Potency [5]: inactive
- Potency [6]: inactive
- Potency [7]: inactive
- Potency [8]: inactive
- Potency [9]: inactive
- Potency [10]: 3.76 µM (active)
- Potency [11]: inactive
- Potency [12]: inactive
- Potency [13]: inactive
- Potency [14]: inactive

Compound: O=C(O)[C@H]1CN(C/C=C/P(=O)(O)O)CCN1
- outcome [1]: inactive
- Potency [2]: inactive
- outcome [3]: inactive
- outcome [4]: inactive
- Potency [15]: inactive
- Potency [5]: inactive
- Potency [6]: inactive
- Potency [7]: inactive
- Potency [8]: inactive
- Potency [9]: inactive
- Potency [10]: inactive
- Potency [13]: inactive

Compound: COc1cc2c(cc1O)CCN[C@]21CS[C@@H]2c3c(OC(C)=O)c(C)c4c(c3[C@H](COC1=O)N1[C@@H]2[C@H]2c3c(cc(C)c(OC)c3O)C[C@@H]([C@@H]1O)N2C)OCO4
- outcome [1]: inactive
- outcome [3]: inactive
- outcome [16]: inactive
- outcome [4]: inactive
- Potency [15]: inactive
- Potency [6]: inactive
- Potency [9]: 60.1 nM (active) and 17.4 nM (active)
- Potency [17]: 0.9 nM (active) and 2.4 nM (active)
- Potency [18]: 0.0486 µM (active)
- Potency [10]: 0.0001 µM (active)
- Potency [13]: inactive

Compound: CCCCCCCCOC(=O)c1cc(O)c(O)c(O)c1
- outcome [1]: inactive
- Potency [2]: inactive
- outcome [3]: inactive
- outcome [4]: inactive
- Potency [15]: inactive
- Potency [5]: inactive
- Potency [6]: inactive
- Potency [17]: 545 nM (active)
- Potency [18]: 1.37 µM (active)
- Potency [10]: 0.611 µM (active)
- Potency [13]: 48.6 µM (active)

Compound: CC(=NCc1ccccc1)c1ccccc1O
- outcome [1]: inactive
- Potency [2]: inactive
- outcome [3]: inactive
- outcome [4]: inactive
- Potency [15]: inactive
- Potency [6]: inactive
- Potency [9]: inactive
- Potency [17]: inactive
- Potency [18]: inactive
- Potency [10]: inactive
- Potency [11]: inactive
- Potency [13]: inactive

Compound: CCN(CC)CC#CCOC(=O)C(O)(c1ccccc1)C1CCCCC1 (centres undefined)
- outcome [1]: inactive
- Potency [2]: inactive
- outcome [3]: inactive
- Potency [5]: inactive
- Potency [7]: inactive
- Potency [8]: inactive
- Potency [9]: inactive
- Potency [18]: 13.3 µM (active)
- Potency [10]: 26.6 µM (active)
- Potency [13]: inactive

Compound: C[C@@H]1O[C@@H]1P(=O)(O)O
- outcome [1]: inactive
- Potency [2]: inactive
- outcome [3]: inactive
- outcome [4]: inactive
- Potency [15]: inactive
- Potency [5]: inactive
- Potency [6]: inactive
- Potency [7]: inactive
- Potency [8]: inactive
- Potency [9]: inactive
- Potency [10]: inactive
- Potency [11]: inactive
- Potency [19]: inactive
- Potency [20]: inactive
- Potency [13]: inactive
- Potency [14]: inactive

Compound: O=c1[nH]c(=O)n([C@H]2C[C@H](O)[C@@H](CO)O2)cc1/C=C/Br
- Potency [2]: inactive
- outcome [3]: inactive
- outcome [16]: inactive
- outcome [4]: inactive
- Potency [15]: inactive
- Potency [5]: inactive
- Potency [6]: inactive
- Potency [7]: inactive
- Potency [8]: inactive
- Potency [9]: inactive
- Potency [17]: inactive
- Potency [18]: inactive
- Potency [10]: inactive
- Potency [11]: inactive
- Potency [13]: inactive

Compound: Cc1cc(C(=O)NCCc2ccc(S(=O)(=O)NC(=O)NN3CCCCCC3)cc2)no1
- outcome [1]: inactive
- Potency [2]: inactive
- outcome [3]: inactive
- outcome [4]: inactive
- Potency [15]: inactive
- Potency [5]: inactive
- Potency [9]: inactive
- Potency [17]: inactive
- Potency [18]: inactive
- Potency [10]: inactive
- Potency [11]: inactive
- Potency [20]: inactive
- Potency [12]: inactive
- Potency [13]: inactive
- Potency [14]: inactive

Compound: Cc1cc(F)ccc1-c1cc(N2CC[C@@H](O)[C@H]2CO)ncc1N(C)C(=O)C(C)(C)c1cc(C(F)(F)F)cc(C(F)(F)F)c1
- outcome [1]: inactive
- Potency [2]: inactive
- outcome [3]: inactive
- outcome [4]: inactive
- Potency [15]: inactive
- Potency [5]: inactive
- Potency [6]: inactive
- Potency [9]: 17.1 µM (active)
- Potency [17]: 12000 nM (active)
- Potency [18]: 8.5 µM (active)
- Potency [10]: 10.7 µM (active)
- Potency [11]: 30.4 µM (active)
- Potency [14]: 33.8 µM (active)

Compound: CO/N=C(\C(=O)N[C@@H]1C(=O)N2C(C(=O)[O-])=C(C[n+]3cccc4c3CCC4)CS[C@H]12)c1csc(N)n1
- outcome [1]: inactive
- Potency [2]: inactive
- outcome [3]: inactive
- outcome [4]: inactive
- Potency [15]: inactive
- Potency [6]: inactive
- Potency [9]: inactive
- Potency [17]: inactive
- Potency [18]: inactive
- Potency [10]: inactive
- Potency [11]: inactive
- Potency [13]: inactive

Compound: O=C1c2ccccc2C(=O)C1c1ccc(F)cc1
- Potency [2]: inactive
- outcome [3]: inactive
- outcome [16]: inactive
- outcome [4]: inactive
- Potency [15]: inactive
- Potency [5]: inactive
- Potency [6]: inactive
- Potency [7]: inactive
- Potency [8]: inactive
- Potency [9]: inactive
- Potency [17]: inactive
- Potency [10]: inactive
- Potency [11]: inactive
- Potency [20]: inactive
- Potency [12]: inactive
- Potency [13]: inactive
- Potency [14]: inactive

Compound: CCC(NC(C)C)C(O)c1ccc(O)c(O)c1 (centres undefined)
- outcome [1]: inactive
- Potency [2]: inactive
- outcome [3]: inactive
- Potency [15]: inactive
- Potency [6]: inactive
- Potency [9]: inactive
- Potency [18]: inactive
- Potency [10]: inactive
- Potency [13]: inactive

Compound: FC(F)(F)C(F)(F)C(F)(F)C(F)(F)C(F)(F)F
- outcome [1]: inactive
- Potency [2]: inactive
- outcome [3]: inactive
- outcome [4]: inactive
- Potency [15]: inactive
- Potency [5]: inactive
- Potency [6]: inactive
- Potency [9]: inactive
- Potency [18]: inactive
- Potency [10]: inactive
- Potency [11]: inactive
- Potency [13]: inactive
